Laboratory results from PubChem BioAssay AID1159580 (chemical genetic matrix, 2015).
“And” between values parts separate entries of the source, which are not always exact repeats. Equal values may be shown once. Hit rate of the full screen: of about 5,500 compounds, about 2,000 (36%) were called active. Roughly 18% stayed inconclusive and do not appear here. Cut-off read from the data, not from the text of the source: active = normalized growth mostly below about 0.91 (no sharp cut-off); inconclusive = no clear call, values can overlap the other calls; inactive = mostly above about 0.92. The list shows a part of the results.

Assay: chemical genetic growth profiling, strain panel (AID 1159580);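 note: tested at 20 µM; growth read once vehicle control cultures reached saturation at 30 °C; 1 = growth at the plate median or of vehicle wells; lower values mean less growth of the strain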
Settings: growth OD

Measured: normalized growth

CN1CCN(C2=Nc3ccccc3Oc3ccc(Cl)cc32)CC1
inactive: S. cerevisiae deletion strains, locus YJR075W, strain HOC1, stronger effect = lower value 0.996 | S. cerevisiae deletion strains, locus YKL009W, strain mrt4, stronger effect = lower value 0.98 | S. cerevisiae deletion strains, locus YKL068W, stronger effect = lower value 0.992 | S. cerevisiae deletion strains, locus YKL085W, strain MDH1 (second series), stronger effect = lower value 1.02 | S. cerevisiae deletion strains, locus YKL085W, strain MDH1, stronger effect = lower value 1.02 | S. cerevisiae deletion strains, locus YKL160W, strain elf1, stronger effect = lower value 0.958 | S. cerevisiae deletion strains, locus YKL190W, strain CNB1, stronger effect = lower value 1 | S. cerevisiae deletion strains, locus YKR001C, strain vps1, stronger effect = lower value 0.998 | S. cerevisiae deletion strains, locus YKR026C, strain gcn3, stronger effect = lower value 0.983 | S. cerevisiae deletion strains, locus YKR091W, strain srl3, stronger effect = lower value 0.975 | S. cerevisiae deletion strains, locus YLL001W, strain dnm1, stronger effect = lower value 1 | S. cerevisiae deletion strains, locus YLL026W, stronger effect = lower value 0.972 | S. cerevisiae deletion strains, locus YLL041C, strain sdh2, stronger effect = lower value 0.987 | S. cerevisiae deletion strains, locus YLR027C, strain aat2, stronger effect = lower value 0.975 | S. cerevisiae deletion strains, locus YLR039C, strain RIC1, stronger effect = lower value 1.13 | S. cerevisiae deletion strains, locus YLR058C, strain SHM2, stronger effect = lower value 0.986 | S. cerevisiae deletion strains, locus YLR102C, strain apc9, stronger effect = lower value 0.994 | S. cerevisiae deletion strains, locus YLR113W, strain HOG1, stronger effect = lower value 1.03 | S. cerevisiae deletion strains, locus YLR221C, strain rsa3, stronger effect = lower value 1.01 | S. cerevisiae deletion strains, locus YLR258W, strain gsy2, stronger effect = lower value 0.975 | S. cerevisiae deletion strains, locus YLR262C, strain YPT6 (second series), stronger effect = lower value 0.992 | S. cerevisiae deletion strains, locus YLR262C, strain YPT6, stronger effect = lower value 1.13 | S. cerevisiae deletion strains, locus YLR268W, strain sec22, stronger effect = lower value 0.995 | S. cerevisiae deletion strains, locus YLR320W, strain mms22, stronger effect = lower value 1.04 | S. cerevisiae deletion strains, locus YLR330W, strain CHS5, stronger effect = lower value 0.997 | S. cerevisiae deletion strains, locus YLR342W, strain FKS1 (second series), stronger effect = lower value 0.948 | S. cerevisiae deletion strains, locus YLR342W, strain FKS1, stronger effect = lower value 0.994 | S. cerevisiae deletion strains, locus YLR357W, strain rsc2, stronger effect = lower value 0.964 | S. cerevisiae deletion strains, locus YLR370C, strain arc18, stronger effect = lower value 0.967 | S. cerevisiae deletion strains, locus YLR371W, strain rom2, stronger effect = lower value 0.995 | S. cerevisiae deletion strains, locus YLR384C, strain iki3, stronger effect = lower value 1 | S. cerevisiae deletion strains, locus YLR418C, strain cdc73, stronger effect = lower value 0.988 | S. cerevisiae deletion strains, locus YML016C, strain PPZ1, stronger effect = lower value 0.981 | S. cerevisiae deletion strains, locus YML032C, strain rad52, stronger effect = lower value 0.989 | S. cerevisiae deletion strains, locus YML120C, strain ndi1, stronger effect = lower value 1.01 | S. cerevisiae deletion strains, locus YML124C, strain tub3, stronger effect = lower value 0.992 | S. cerevisiae deletion strains, locus YMR058W, strain fet3, stronger effect = lower value 0.957 | S. cerevisiae deletion strains, locus YMR078C, strain ctf18, stronger effect = lower value 0.979 | S. cerevisiae deletion strains, locus YMR125W, strain sto1, stronger effect = lower value 0.942 | S. cerevisiae deletion strains, locus YMR129W, stronger effect = lower value 0.964 | S. cerevisiae deletion strains, locus YMR205C, strain PFK2, stronger effect = lower value 0.995 | S. cerevisiae deletion strains, locus YMR223W, strain ubp8, stronger effect = lower value 0.976 | S. cerevisiae deletion strains, locus YMR231W, strain pep5, stronger effect = lower value 0.982 | S. cerevisiae deletion strains, locus YMR263W, strain SAP30, stronger effect = lower value 0.994 | S. cerevisiae deletion strains, locus YMR307W, strain GAS1, stronger effect = lower value 0.971 and 1.01 | S. cerevisiae deletion strains, locus YNL067W, strain RPL9B, stronger effect = lower value 1.01 | S. cerevisiae deletion strains, locus YNL071W, strain lat1, stronger effect = lower value 1 | S. cerevisiae deletion strains, locus YNL128W, strain TEP1, stronger effect = lower value 0.997 and 1.01 | S. cerevisiae deletion strains, locus YNL153C, strain GIM3, stronger effect = lower value 0.995 and 1 | S. cerevisiae deletion strains, locus YNL175C, strain NOP13, stronger effect = lower value 0.959 | S. cerevisiae deletion strains, locus YNL183C, strain NPR1, stronger effect = lower value 0.951 | S. cerevisiae deletion strains, locus YNL197C, strain WHI3, stronger effect = lower value 0.991 | S. cerevisiae deletion strains, locus YNL209W, strain ssb2, stronger effect = lower value 0.968 | S. cerevisiae deletion strains, locus YNL224C, strain SQS1, stronger effect = lower value 1 | S. cerevisiae deletion strains, locus YNL233W, strain BNI4, stronger effect = lower value 0.997 | S. cerevisiae deletion strains, locus YNL248C, strain rpa49, stronger effect = lower value 0.959 | S. cerevisiae deletion strains, locus YNL250W, strain rad50, stronger effect = lower value 0.973 | S. cerevisiae deletion strains, locus YNL271C, strain bni1, stronger effect = lower value 0.988 | S. cerevisiae deletion strains, locus YNL298W, strain CLA4, stronger effect = lower value 1.01 | S. cerevisiae deletion strains, locus YNL307C, strain MCK1, stronger effect = lower value 0.986 | S. cerevisiae deletion strains, locus YNL322C, strain KRE1 (second series), stronger effect = lower value 0.958 | S. cerevisiae deletion strains, locus YNL322C, strain KRE1, stronger effect = lower value 0.992 | S. cerevisiae deletion strains, locus YNR049C, strain mso1, stronger effect = lower value 0.968 | S. cerevisiae deletion strains, locus YNR052C, strain pop2, stronger effect = lower value 0.987 | S. cerevisiae deletion strains, locus YOL006C, strain TOP1, stronger effect = lower value 0.951 | S. cerevisiae deletion strains, locus YOL012C, strain htz1 1.28 | S. cerevisiae deletion strains, locus YOL147C, strain pex11, stronger effect = lower value 0.999 | S. cerevisiae deletion strains, locus YOR001W, strain rrp6, stronger effect = lower value 0.995 | S. cerevisiae deletion strains, locus YOR061W, strain CKA2, stronger effect = lower value 0.991 | S. cerevisiae deletion strains, locus YOR069W, strain VPS5, stronger effect = lower value 0.97 | S. cerevisiae deletion strains, locus YOR070C, strain gyp1, stronger effect = lower value 0.982 | S. cerevisiae deletion strains, locus YOR080W, strain dia2, stronger effect = lower value 0.969 | S. cerevisiae deletion strains, locus YOR083W, strain WHI5 (second series), stronger effect = lower value 1.01 | S. cerevisiae deletion strains, locus YOR083W, strain WHI5, stronger effect = lower value 0.945 | S. cerevisiae deletion strains, locus YOR106W, strain vam3, stronger effect = lower value 0.959 | S. cerevisiae deletion strains, locus YOR136W, strain idh2, stronger effect = lower value 0.994 | S. cerevisiae deletion strains, locus YOR144C, strain elg1, stronger effect = lower value 0.996 | S. cerevisiae deletion strains, locus YOR184W, strain ser1, stronger effect = lower value 0.982 | S. cerevisiae deletion strains, locus YOR231W, strain MKK1, stronger effect = lower value 1.06 | S. cerevisiae deletion strains, locus YOR265W, strain rbl2, stronger effect = lower value 0.99 | S. cerevisiae deletion strains, locus YOR270C, strain vph1, stronger effect = lower value 0.976 | S. cerevisiae deletion strains, locus YOR290C, strain snf2, stronger effect = lower value 0.941 | S. cerevisiae deletion strains, locus YOR316C, strain cot1, stronger effect = lower value 0.987 | S. cerevisiae deletion strains, locus YPL051W, strain arl3, stronger effect = lower value 0.981 | S. cerevisiae deletion strains, locus YPL055C, strain LGE1, stronger effect = lower value 1.02 | S. cerevisiae deletion strains, locus YPL078C, strain atp4, stronger effect = lower value 0.999 | S. cerevisiae deletion strains, locus YPL106C, strain sse1, stronger effect = lower value 0.946 | S. cerevisiae deletion strains, locus YPL240C, strain hsp82, stronger effect = lower value 0.987 | S. cerevisiae deletion strains, locus YPL241C, strain CIN2, stronger effect = lower value 0.995 and 0.994 | S. cerevisiae deletion strains, locus YPL256C, strain CLN2, stronger effect = lower value 1.06 | S. cerevisiae deletion strains, locus YPR119W, strain clb2, stronger effect = lower value 0.994 | S. cerevisiae deletion strains, locus YPR141C, strain kar3, stronger effect = lower value 0.987 | S. cerevisiae deletion strains, locus YPR163C, strain tif3, stronger effect = lower value 0.994 | S. cerevisiae deletion strains, locus YPR167C, strain met16, stronger effect = lower value 0.993 | S. cerevisiae deletion strains, strain wtn01, stronger effect = lower value 0.992 | S. cerevisiae strains, strain wild type, stronger effect = lower value 0.999
